An excerpt weighted towards active compounds, which were near 3.9% of everything screened.
Tb PFK block – T. brucei PFK enzyme inhibition. O15648. T. brucei PFK, ADP-Glo luminescence. Potency, µM (highest dose often 57.5 µM), without a hit: at the highest dose activity, negative = inhibition, usual class: inhibitors. actives 0.17% (n = 330,000);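 note: 0% = uninhibited 1x PFK enzyme wells and -100% = no-enzyme wells; nearly all actives have a fitted effect of over 60% in size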
Target sequence (O15648 whole entry, looked up): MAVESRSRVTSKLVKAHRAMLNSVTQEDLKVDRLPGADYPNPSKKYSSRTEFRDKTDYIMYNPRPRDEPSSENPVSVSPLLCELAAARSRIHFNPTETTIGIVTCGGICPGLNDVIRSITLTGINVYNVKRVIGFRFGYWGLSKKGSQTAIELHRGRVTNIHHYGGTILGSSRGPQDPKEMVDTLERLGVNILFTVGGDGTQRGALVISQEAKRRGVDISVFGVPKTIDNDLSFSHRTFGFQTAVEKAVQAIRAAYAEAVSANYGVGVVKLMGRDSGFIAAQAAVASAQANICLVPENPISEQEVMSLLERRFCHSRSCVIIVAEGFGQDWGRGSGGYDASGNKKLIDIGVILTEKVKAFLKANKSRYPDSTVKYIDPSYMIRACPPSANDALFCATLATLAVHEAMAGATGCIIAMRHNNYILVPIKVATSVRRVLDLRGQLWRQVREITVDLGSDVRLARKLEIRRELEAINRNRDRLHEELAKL
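ADP-Glo luminescence quantified ADP after 45 min at room temperature, with 1.25 nM T. brucei PFK, 0.1 mM ATP and 0.5 mM fructose-6-phosphate in pH 8.0 TEA buffer. qHTS titrations up to 57 µM; curves classified by quality.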
VDR inhibitor – vitamin D3 receptor (human) inhibition. P11473. actives 0.93% (n = 400,000). Potency, µM, for the others: max response, negative = inhibition, actives largely listed as inhibitors. VDR-SRC2-3 peptide fluorescence polarization, 2 h; note: % is set by controls: 0 for no effect and ±100 for the full control effect
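Inhibition of the VDR/SRC2-3 peptide interaction is quantified by fluorescence polarization. Compounds (23 nl, pintool) incubate with the reagents for 2 hours at ambient room temperature.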
BRCA1 expr up – BRCA1 expression activation; MCF7-BRCA1-FFLuc reporter, luminescence, 48 h; response scale: scaled: vehicle 0%, 10 µM genistein 100%; Potency, µM (highest dose often 46.1 µM), inactives show at the top dose activation, most hits filed as activators; actives 1.1% (n = 380,000); note: nearly all actives have a fitted effect of over 80% in size
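Compounds are tested at multiple concentrations on MCF7 BRCA1-luciferase reporter cells seeded at 2000 per well; after 48 h, a single luminescence end-point is taken and curves fitted to the normalized data.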
PLK1 PBD inh – PLK1 (human) polo-box domain binding inhibition | P53350 | actives 2.8% (n = 360,000) | Potency, µM, for inactives: max response, negative = inhibition, most hits filed as inhibitors | Plk1 PBD binding of FITC phosphopeptide, fluorescence polarization; note: series mostly up to about 57 µM; % is set by controls: 0 for no effect and ±100 for the full control effect; nearly all actives have a fitted effect of over 65% in size
Starred values were filed as active, the others as inactive; ? = inconclusive; / = no result given. Calls come from the whole dose curve; as a rule, active = well fitted curve in the direction sought with a large enough effect; inconclusive = small, poorly fitted or top-dose-only effect, or another doubt; inactive = no such curve, though single readings can be large; an effect the other way counts as inactive or inconclusive. Potency is the fitted concentration of half-maximal effect.

SMILES | Tb PFK block | VDR inhibitor | BRCA1 expr up | PLK1 PBD inh
COc1ccc(Cc2nc3ccc(C(=O)NCCc4ccc(Cl)cc4)cc3o2)cc1 | / | 3.7% | / | /
Cc1cnc(-c2nnc(N(C)C(=O)C3CCOC3)s2)cn1 (stereo not given) | -0.2% | -21.4% | 7.94µM* | -9.6%
O=C(C[C@@H]1C=C[C@@H](NC(=O)C2CC2)[C@@H](CO)O1)NCc1ccccc1Cl | / | / | / | 0.8%
CCOC(=O)Cc1csc(NC(=O)CSc2nnc(C)n2C)n1 | -5.4% | 0.4% | 0.0% | -2.4%
O=C(Nc1ccccc1)OCc1cc(-c2ccccc2Cl)on1 | -0.4% | 18.7% | 8.91µM* | 5.7%
CC(C)(C)C(=O)Cn1ncc(N2CCCC2)c(Br)c1=O | -6.1% | -12.8% | 10µM* | -0.1%
Cc1ccc(S(=O)(=O)N2[C@@H](CO)CO[C@H]2CC(=O)OCc2ccccc2)cc1 | / | / | / | -12.9%
COC(=O)C1=C(C(=O)OC)C(c2ccccc2O)c2sc(=O)[nH]c2S1 (stereo not given) | 17.3% | 20µM* | 20.8% | 4.23µM*
CC1(C)CC(=O)C=C(CN2C(=O)c3ccccc3C2=O)C1=O | -0.9% | -22.8% | 0.5% | -2.4%
CSc1ccc(-c2nc3ccc(C)cn3c2Nc2ccccc2C)cc1 | / | 2.3% | 30.0% | /
O=C(NCc1ccccc1)C1CCCN(S(=O)(=O)c2cccc3nonc23)C1 (stereo not given) | -0.3% | 4.2% | -12.0% | 1.5%
CCOC(=O)c1cccc(NC(=O)CC2C(=O)N(c3ccc(C)cc3)C(=O)N2Cc2cccc(OC)c2)c1 (stereo not given) | / | 0.8% | / | /
C=C(C)CN1C(=O)C(C)SC1=NN=C1SCC(=O)N1C (stereo not given) | / | / | -5.0% | -12.5%
CC12C(=O)N(c3ccccn3)C(=O)C1C1C=CC2C1 (stereo not given) | 3.3% | ? | 35.0% | 29.9µM*
CC(=O)c1ccc(S(=O)(=O)NCC(=O)NC(c2nc3ccccc3[nH]2)C(C)C)cc1 (stereo not given) | 1.0% | ? | 3.7% | 18.9µM*
O=S1(=O)CC(N2CC=CC2)CN1Cc1cn(Cc2ccc(F)cc2)nn1 (stereo not given) | / | / | 22.4% | 3.8%
CCCOC(=O)c1ccc(NC(=O)C2CCCO2)cc1 (stereo not given) | -10.5% | 1.9% | 11.2µM* | -8.8%
Cn1nnnc1SCC1=C(C(=O)O)N2C(=O)C(NC(=O)C(O)c3ccccc3)C2SC1 (stereo not given) | / | 50.1µM* | / | /
CCOc1ccc(-c2csc(NNC3=NCCCCC3)n2)cc1 | -12.7% | ? | 3.8% | 18.9µM*
c1csc(-c2nc(N3CCN(Cc4ccc5c(c4)OCCO5)CC3)c3ccccc3n2)c1 | / | 0.5% | 5.1% | /
CCC(CC)c1nn2c(=O)cc(COc3ccc(NC(=O)c4ccccc4C)cc3)nc2s1 | / | 7.2% | -16.3% | /
O=C(COc1ccc(Cl)cc1Cl)Nc1ccc(Cl)cn1 | -0.7% | -7.3% | 11.2µM* | -2.3%
O=C(CNC(=O)c1ccc(N2C(=O)c3ccccc3C2=O)cc1)OCC(=O)c1cccc2ccccc12 | 6.1% | -26.2% | 15.3% | -3.0%
COc1ccc(-n2cc(-c3ccccc3)c3c(N4CCCC(C)C4)ncnc32)cc1 (stereo not given) | / | 12.6% | / | /
Cc1ccc2sc(NNC(=O)c3cc(=O)c4ccccc4o3)nc2c1C | -25.1% | 7.94µM* | -46.0% | -16.5%
SMILES | Tb PFK block | VDR inhibitor | BRCA1 expr up | PLK1 PBD inh
O=c1[nH]c(=O)n(C2OC(CO)C(O)C2O)c2c1CCCC2 (stereo not given) | / | / | 5.4% | 0.8%
CCOC(=O)c1c(C)oc2c1c(CN1CCN(C(=O)OCC)CC1)c(O)c1ccccc12 | -1.2% | 50.1µM* | 26.5% | ?
CC1CCCN(C(=S)NCCc2ccccc2)C1 (stereo not given) | -2.5% | 2.3% | 10µM* | -13.5%
O/N=C/c1ccccc1OCc1ccccc1Cl | -1.4% | 5.4% | -3.8% | -1.1%
COc1ccc(-c2c(Sc3ccccc3)c3cc(-c4ccc5c(c4)OCO5)ccc3n2C)cc1 | / | / | -11.5% | 4.4%
CCN(c1ccccc1C)S(=O)(=O)c1nnc(NC(=O)c2ccccc2C)s1 | / | -0.1% | / | /
CC1=C(C(=O)N2CCOCC2)CC(CC(=O)NCc2ccco2)C(=O)N1CCC1=CCCCC1 (stereo not given) | / | / | -7.7% | 1.1%
O=C1NN(c2cccc(Br)c2)C(=O)/C1=C\c1ccccc1 | ? | ? | -3.6% | 1.5µM*
Fc1ccccc1CSc1nc2ncc(Br)cc2[nH]1 | 1.7% | -3.0% | 11.2µM* | -9.1%
O=S(=O)(Nc1cccc(-c2ccc(N3CCOCC3)nn2)c1)c1ccccc1C(F)(F)F | / | 12.0% | / | /
O=c1c2ccccc2nnn1CSc1nnnn1-c1ccc(O)cc1 | -2.3% | -8.4% | 0.0% | -5.2%
Cc1ccc(/C=C/c2onc(C)c2S(=O)(=O)N2CCC(C(=O)N3CC(C)Oc4ccccc43)CC2)cc1 (stereo not given) | / | 8.5% | / | /
Cc1cc(NC(=O)CSc2ccc(Cl)cc2)no1 | -16.8% | ? | 7.7% | 5.32µM*
COc1cccc(-c2cncnc2Nc2ccc(F)cc2)c1 | / | 50.1µM* | / | /
CCCCCCCN(CCCCCCC)c1ccc(/C=C/c2ccnc3ccccc23)cc1 | / | / | -8.8% | /
O=C(O)c1ccc2c(=O)n3c(nc2c1)/C(=C/c1cccc(Cl)c1Cl)CC3 | -4.4% | 11.4% | -12.6% | 0.0%
O=C(CCc1nnc(-c2ccsc2)o1)N1CCc2c(Cl)cccc2C1 | -1.7% | -4.8% | 11.2µM* | -11.7%
CN1CCN(C(=O)/C(=C/c2cn(C)c3ccccc23)NC(=O)c2ccccc2)CC1 | -18.1% | 5.2% | -6.4% | -19.7%
Cc1ccc(NC(=O)Cn2c(=O)n(Cc3nc(C)no3)c(=O)c3cc4c(cc32)OCO4)c(C)c1 | / | 20.0% | / | /
Cc1ccc(NC(=O)CCc2c(C)nn(-c3ccc(N4CCOCC4)nn3)c2C)cc1C | -1.4% | -19.3% | 48.9% | 26.7µM*
CCCn1c(C)cc(/C=C(\C#N)C(=O)O)c1C | -0.7% | -1.8% | 7.9% | -12.7%
O=[N+]([O-])c1cc([N+](=O)[O-])c2c(=Nc3ccccc3)n(-c3ccccc3)n(O)c2c1 | ? | ? | -74.6% | 5.97µM*
Cc1cccc(NC(=O)C2C(c3ccccc3)C2(Cl)Cl)c1 (stereo not given) | -7.1% | 9.5% | -13.4% | -0.1%
Cc1ccc(C)c(C(=O)CCC(=O)NNC(=O)c2cccs2)c1 | 0.0% | 12.8% | 4.9% | 2.8%
CCCCOc1ccc(/C=C/C(=O)Nc2ccc(C(N)=O)cc2)cc1 | -0.5% | 79.4µM* | 19.1% | -5.8%
Cc1nn2c3c(cnc2c1-c1ccccc1)C(=O)CCC3 | -6.9% | 0.9% | 12.6µM* | -1.2%
O=C(CC1C[C@H](C(=O)N2CCOCC2)[C@@]2(CCC3CCCC3)c3[nH]c4ccccc4c3CCN2C1=O)NCCc1ccccn1 (stereo not given in full) | 0.1% | -16.3% | 13.1% | -10.4%
CCCc1cc(=O)[nH]c(SCC(=O)c2ccc3c(c2)NC(=O)CO3)n1 | -14.9% | ? | -34.9% | -7.0%
CCCCC/C=C\C/C=C\C/C=C\CCCCC(=O)NC(C)C(=O)O (stereo not given) | / | -13.5% | / | /

From PubChem
